This passage reports composite z-score and z-score results from PubChem BioAssay.

The source made the active and inactive calls. Unless noted, how the calls were made is not given here.

Experiment [1] relates to Wnt5a (protein binding on small-molecule microarray). Briefly: Wnt5a binders on small-molecule microarray, primary screen, biophysical, 635/667 nm fluorescence (AID 1142).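 Further: fluorescence read at 667 nm with signal to noise per printed feature.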 Particulars: 635 nm fluorescence, higher = more signal.
Experiment [2] in a line: cell viability in Huh7 cells, primary screen, cytotoxicity control for HCV replication inhibitor project, CellTiter-Glo luminescence, basal, 48 h (AID 1143).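 Further: Huh7 hepatoma cells carrying a hepatitis C replication reporter with no stimulus; test concentration not given here.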 To be noted: Huh7 HCV replicon, higher = more signal, called active from +8 up or from −8 down.
Experiment [3] is described as follows: P. aeruginosa biofilm formation inhibitors, primary screen, PAO1 strain, BacTiter-Glo luminescence, LB-PBS (AID 1144). To be noted: 12 h, higher = more signal.
A short description of experiment [4]: CREB reporter modulators without forskolin, primary screen, cell-based, PC12, CRE-LacZ reporter, unstimulated (AID 1145). To be noted: no forskolin, luminescence, 4.5 h, higher = more signal, called active from +8 up or from −8 down.
Experiment [5] is described as follows: CREB reporter modulators under forskolin, primary screen, cell-based, PC12, CRE-LacZ reporter, forskolin-stimulated (AID 1146).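 Further: PC12 cells with 6xCRE LacZ reporter stimulated by forskolin 10 µM; beta-galactosidase reporter signal reflecting CREB driven transcription.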 Particulars: luminescence, 4.5 h, higher = more signal, called active from +8 up or from −8 down.
Experiment [6] addresses Streptavidin (Streptomyces avidinii) (UniProt P22629). As to the kind of experiment: streptavidin binders on small-molecule microarray, primary screen, artefact control for SMM compound annotation, biophysical, 635/667 nm fluorescence (AID 1147).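 Further: signal reflects streptavidin binding to arrayed compounds as a control protein.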 Particulars: streptavidin binding, higher = more signal.
A short description of experiment [7]: small-molecule binders of probe aInhba, primary screen, biochemical, small-molecule microarray, 635/667 nm fluorescence (AID 1148).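 Further: score merges 667nm spot fluorescence with signal-to-noise for antibody binding to printed compounds.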 Particulars: higher = more signal.
For experiment [8], the target named is Torsin-1A (Homo sapiens) (UniProt O14656). Briefly: torsin A binders from cell lysate, primary screen, small-molecule microarray, wild-type, 635/667 nm (AID 1149). Particulars: COS7 hTOR1A-WT lysate, 635 nm fluorescence, higher = more signal.
Chain of Torsin-1A (Homo sapiens) (O14656 whole entry, looked up): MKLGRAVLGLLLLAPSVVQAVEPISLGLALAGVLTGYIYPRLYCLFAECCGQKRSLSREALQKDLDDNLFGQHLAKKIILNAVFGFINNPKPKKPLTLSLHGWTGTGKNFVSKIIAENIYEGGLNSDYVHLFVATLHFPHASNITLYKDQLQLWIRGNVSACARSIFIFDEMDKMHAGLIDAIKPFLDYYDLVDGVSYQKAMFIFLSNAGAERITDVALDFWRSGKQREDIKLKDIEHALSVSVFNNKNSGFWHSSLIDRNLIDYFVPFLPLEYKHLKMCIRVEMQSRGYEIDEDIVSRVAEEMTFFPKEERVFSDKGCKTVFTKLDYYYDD
For experiment [9] the target is unchanged. Briefly: small-molecule binders of mutant TOR1A in lysate, primary screen, cell lysate, small-molecule microarray, COS7 lysate, 635/667 nm fluorescence (AID 1150).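 Further: score pools 667 nm emission and signal to noise measuring lysate protein binding.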 Particulars: COS7 hTOR1A mutant lysate, 635 nm fluorescence, higher = more signal.
Experiment [10] has as its system Sonic hedgehog protein (Shh). As to the kind of experiment: small-molecule binders of Shh protein, primary screen, biochemical, small-molecule microarray, 635/667 nm fluorescence (AID 1151).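 Further: Shh protein binding to compounds spotted on small-molecule microarray slides; score combines spot fluorescence intensity with signal-to-noise across triplicate slides.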 To be noted: small-molecule microarray binding, 635 nm fluorescence; higher = more signal.
Experiment [11] is described as follows: E. coli DRC41 culture turbidity changes, primary screen, E. coli filamentation inducer project, strain DRC41, OD650, 48 h (AID 1152).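 Further: E. coli MC1000 strain DRC41 lacking acrAB efflux pump and sulA.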 To be noted: E. coli DRC41 (acrAB sulA), higher = more signal, called active from +8 up or from −8 down.
Experiment [12] in a line: small-molecule binders of probe aLefty1, primary screen, biochemical, small-molecule microarray, 635/667 nm fluorescence (AID 1153).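 Further: score merges spot fluorescence with signal-to-noise ratio from the scanned slide images.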 Particulars: higher = more signal.
Experiment [13] is described as follows: PSAC antagonists in infected red cells, primary screen, cell-based, P. falciparum Indochina, OD700, 1 h (AID 1154). Particulars: P. falciparum Indochina infected RBC osmotic lysis, higher = more signal, called active from +8 up or from −8 down.
Experiment [14] can be described thus: PSAC antagonists in infected red cells, primary screen, cell-based, P. falciparum Indochina, OD700, 2 h (AID 1155).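 Further: lysis reports solute entry through the parasite surface anion channel PSAC; channel blockers reduce lysis of infected cells.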 To be noted: P. falciparum Indochina infected erythrocytes, osmotic lysis OD700; higher = more signal, called active from +8 up or from −8 down.
Experiment [15] in a line: osmotic lysis modulators in infected erythrocytes, primary screen, PSAC antagonist project, cell-based, P. falciparum Indochina, OD700, 3 h (AID 1156). Particulars: higher = more signal, called active from +8 up or from −8 down.
Experiment [16] is described as follows: PSAC antagonists in infected red cells, primary screen, cell-based, P. falciparum Indochina, OD700, 18 h (AID 1157). To be noted: P. falciparum Indochina infected erythrocytes, osmotic lysis OD700, 18 h; higher = more signal, called active from +8 up or from −8 down.
Experiment [17] is described as follows: modulators of S6 phosphorylation in cells, primary screen, cell-based, A549, cytoblot, luminescence, serum-stimulated (AID 1158).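 Further: serum-stimulated A549 lung adenocarcinoma cells; signal is phosphorylated S6 detected by cytoblot immunostaining with HRP secondary.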 To be noted: A549 phospho-S6 cytoblot, 5 h, higher = more signal.
Experiment [18] has as its target NADPH oxidase 2 (Homo sapiens) (UniProt P04839). Briefly: NOX2-dependent H2O2 signal modulators, primary screen, NOX inhibitor project, cell-based, HEK293-NOX2, PMA-stimulated, Amplex Red fluorescence (AID 1159). Further: test concentration not given here. To be noted: 45 min, higher = more signal, called active from +8 up or from −8 down.
Experiment [19] addresses NADPH oxidase 4 (Homo sapiens) (UniProt Q9NPH5). Briefly: NOX4-dependent H2O2 signal modulators, primary screen, NOX inhibitor project, cell-based, HEK293-NOX4, tetracycline-induced, Amplex Red fluorescence (AID 1160). To be noted: 45 min, higher = more signal, called active from +8 up or from −8 down.
In experiment [20] the target is NADPH oxidase 5 (Homo sapiens) (UniProt Q96PH1). Briefly: NOX5-dependent H2O2 signal modulators, primary screen, NOX inhibitor project, cell-based, HEK293-NOX5, Amplex Red fluorescence (AID 1161). To be noted: HEK293-NOX5, ionomycin, 45 min, higher = more signal.
Chain of NADPH oxidase 5 (Homo sapiens) (Q96PH1 whole entry, looked up): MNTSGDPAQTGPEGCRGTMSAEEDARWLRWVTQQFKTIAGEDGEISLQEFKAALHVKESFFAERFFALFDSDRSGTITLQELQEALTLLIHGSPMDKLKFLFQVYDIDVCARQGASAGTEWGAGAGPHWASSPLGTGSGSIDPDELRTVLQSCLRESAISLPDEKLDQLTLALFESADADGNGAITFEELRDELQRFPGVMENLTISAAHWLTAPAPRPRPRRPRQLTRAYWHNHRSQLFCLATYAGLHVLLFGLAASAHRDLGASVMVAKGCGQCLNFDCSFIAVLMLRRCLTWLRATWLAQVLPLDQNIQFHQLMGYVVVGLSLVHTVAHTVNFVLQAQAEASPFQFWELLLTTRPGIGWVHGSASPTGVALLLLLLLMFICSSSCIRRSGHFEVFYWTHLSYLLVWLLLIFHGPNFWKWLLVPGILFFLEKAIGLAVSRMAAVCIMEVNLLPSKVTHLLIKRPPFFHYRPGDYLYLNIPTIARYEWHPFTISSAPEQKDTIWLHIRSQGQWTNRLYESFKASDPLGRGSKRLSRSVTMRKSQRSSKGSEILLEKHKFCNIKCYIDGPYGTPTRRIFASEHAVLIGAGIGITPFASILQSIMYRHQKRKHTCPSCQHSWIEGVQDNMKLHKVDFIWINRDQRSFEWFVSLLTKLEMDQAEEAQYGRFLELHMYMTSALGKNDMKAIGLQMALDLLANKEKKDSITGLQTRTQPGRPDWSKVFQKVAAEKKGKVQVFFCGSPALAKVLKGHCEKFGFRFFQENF

Chain of NADPH oxidase 2 (Homo sapiens) (P04839 whole entry, looked up): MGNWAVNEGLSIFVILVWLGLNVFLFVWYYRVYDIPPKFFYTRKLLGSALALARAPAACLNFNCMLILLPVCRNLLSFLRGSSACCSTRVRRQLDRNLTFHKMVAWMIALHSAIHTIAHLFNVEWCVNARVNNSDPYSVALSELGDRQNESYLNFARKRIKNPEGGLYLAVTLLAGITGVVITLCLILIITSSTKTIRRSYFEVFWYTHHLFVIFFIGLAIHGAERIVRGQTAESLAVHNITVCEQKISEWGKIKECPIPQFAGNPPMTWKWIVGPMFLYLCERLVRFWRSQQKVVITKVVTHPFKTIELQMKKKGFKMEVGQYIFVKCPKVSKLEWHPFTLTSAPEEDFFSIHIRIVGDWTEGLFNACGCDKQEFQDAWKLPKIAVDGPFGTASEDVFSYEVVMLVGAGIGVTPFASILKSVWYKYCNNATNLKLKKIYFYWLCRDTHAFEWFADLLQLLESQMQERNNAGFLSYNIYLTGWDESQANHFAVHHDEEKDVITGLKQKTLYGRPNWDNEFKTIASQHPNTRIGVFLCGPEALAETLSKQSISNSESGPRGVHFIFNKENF
Chain of Streptavidin (Streptomyces avidinii) (P22629 whole entry, looked up): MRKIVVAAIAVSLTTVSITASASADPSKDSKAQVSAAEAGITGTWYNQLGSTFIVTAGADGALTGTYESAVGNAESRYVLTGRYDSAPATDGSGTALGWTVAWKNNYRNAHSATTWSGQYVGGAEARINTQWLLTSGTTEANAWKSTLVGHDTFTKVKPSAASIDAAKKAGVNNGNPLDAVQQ
Chain of NADPH oxidase 4 (Homo sapiens) (Q9NPH5 whole entry, looked up): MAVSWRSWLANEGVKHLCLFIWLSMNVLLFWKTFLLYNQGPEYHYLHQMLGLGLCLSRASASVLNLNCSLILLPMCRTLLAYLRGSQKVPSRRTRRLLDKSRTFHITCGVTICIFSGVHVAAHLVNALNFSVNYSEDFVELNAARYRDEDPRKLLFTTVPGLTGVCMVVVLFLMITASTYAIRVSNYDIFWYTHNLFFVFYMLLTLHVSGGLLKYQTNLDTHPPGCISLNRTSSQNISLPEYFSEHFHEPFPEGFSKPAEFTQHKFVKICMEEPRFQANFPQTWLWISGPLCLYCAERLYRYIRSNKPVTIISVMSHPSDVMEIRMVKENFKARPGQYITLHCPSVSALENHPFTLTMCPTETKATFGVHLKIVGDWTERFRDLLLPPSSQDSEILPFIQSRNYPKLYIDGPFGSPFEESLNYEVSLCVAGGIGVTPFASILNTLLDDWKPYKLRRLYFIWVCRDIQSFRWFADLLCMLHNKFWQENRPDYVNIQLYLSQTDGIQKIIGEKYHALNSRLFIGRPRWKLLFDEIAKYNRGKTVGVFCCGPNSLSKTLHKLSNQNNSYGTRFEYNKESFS

For `COCCOC(=O)N1C(=O)[C@@]2(c3ccccc31)[C@H](c1ccc(O)cc1)N1[C@H](c3ccccc3)[C@H](c3ccccc3)OC(=O)[C@H]1[C@@H]2C(=O)N1CCN(c2ncccn2)CC1`, the composite z-score in experiment [1] is 0.019; in experiment [6], -0.0184; in experiment [7], 0.361; in the experiment with Torsin-1A (Homo sapiens) [8], 0.432; in the experiment with Torsin-1A (Homo sapiens) [9], 0.997; in experiment [10], 1.4. This compound gave a composite z-score in [12] of 0.412. For the same compound, the z-score in [2] was -3.19 (inactive); in experiment [3], 0.109 (inactive); in [4] it was -0.598 (inactive); in [5], 1.09 (inactive); in experiment [11], 0.381 (inactive); in [13], 1.4 (inactive). In addition, the z-score in experiment [14] was 0.622 (inactive); in experiment [15] it was 0.113 (inactive); in experiment [16], 0.431 (inactive); in experiment [17], 0.174; in experiment [18] it was 0.964 (inactive); in experiment [19], 0.386 (inactive). Further, in experiment [20], the z-score worked out at 1.08.
Take `C[N+](C)(C)CCCCCCNC(=O)[C@@H]1C[C@@H]2C(=O)N3CCC[C@H]3C(=O)N2[C@@H]1c1ccc(O)cc1`: the composite z-score in [1] was 0.311; in experiment [6] it was -0.31; in experiment [7], -0.0762; in the experiment with Torsin-1A (Homo sapiens) [8], 1.25; with Torsin-1A (Homo sapiens) [9], 1.15; in experiment [10], 2.12. Moreover, in experiment [12], the composite z-score was -0.021. Moreover, the z-score is 0.143 (inactive) in experiment [2]; -0.573 (inactive) in experiment [3]; -0.663 (inactive) in experiment [4]; -0.62 (inactive) in experiment [5]; 0.524 (inactive) in experiment [11]; 1.55 (inactive) in experiment [13]. Also, the z-score was -0.15 (inactive) in experiment [14]; -0.72 (inactive) in experiment [15]; -0.117 (inactive) in [16]; -0.196 in [17]; -0.425 (inactive) in experiment [18]; 0.375 (inactive) in experiment [19]. The z-score in [20] is -0.233.
With `CC(CO)N1C(=O)[C@@H]2[C@H]3C(=O)OCC=C[C@H]3OC23C=CCN(Cn2nnc4ccccc42)C(=O)[C@@H]13` (stereo not given in full), the composite z-score in experiment [1] was -0.33; in experiment [6] it was -0.78; in [7], -0.213; in the experiment with Torsin-1A (Homo sapiens) [8] it was -0.49; with Torsin-1A (Homo sapiens) [9], -1.26; in experiment [10], 0.464. Besides, the composite z-score in [12] is -0.147. In addition, the z-score is -0.407 (inactive) in [2]; 1.48 (inactive) in [3]; 0.0524 (inactive) in [4]; -0.391 (inactive) in experiment [5]; -0.597 (inactive) in experiment [11]; 0.638 (inactive) in [13]. Moreover, the z-score in experiment [14] is 0.359 (inactive); in experiment [15], 0.029 (inactive); in experiment [16], 0.0866 (inactive); in experiment [17], -0.0773; in experiment [18], 0.698 (inactive); in [19] it was 0.672 (inactive). The z-score in experiment [20] worked out at 1.78.
For `COc1ccc(C(=O)Nc2ccc(CN3C(=O)[C@]4(O[C@H](CC(=O)N5Cc6ccccc6C[C@H]5CO)[C@@H]([Si](C)(C)c5ccc(OC)cc5)[C@@H]4C)c4ccccc43)cc2)cc1`, the composite z-score in experiment [1] was 0.307; in experiment [6] it was 0.134; in experiment [7] it was -0.132; with Torsin-1A (Homo sapiens) [8], 0.851; with Torsin-1A (Homo sapiens) [9], 0.93; in experiment [10] it was 2.04. In experiment [12], the composite z-score was found to be 0.0004. Further, the z-score in [2] is -3.81 (inactive); in experiment [3] it was 0.556 (inactive); in experiment [4] it was -0.011 (inactive); in [5], -0.6 (inactive); in experiment [11], -0.298 (inactive); in experiment [13], 3.15 (inactive). The z-score was 1.5 (inactive) in experiment [14]; 1.15 (inactive) in experiment [15]; 0.941 (inactive) in experiment [16]; 0.383 in experiment [17]; 0.545 (inactive) in experiment [18]; -0.307 (inactive) in experiment [19]. In addition, in experiment [20], the z-score was 2.12.
For `CC(C)N1CC=CC23O[C@@H]4C=CCCOC(=O)C4[C@H]2C(=O)N(CCCO)[C@@H]3C1=O` (stereo not given in full), the composite z-score was -0.352 in [1]; -0.912 in [6]; -0.0933 in experiment [7]; -1.02 with Torsin-1A (Homo sapiens) [8]; -0.457 in the experiment with Torsin-1A (Homo sapiens) [9]; 0.403 in [10]. This compound also registered a composite z-score in [12] of 0.0656. Besides, the z-score is -2.89 (inactive) in experiment [2]; -0.614 (inactive) in experiment [3]; -0.749 (inactive) in experiment [4]; -0.313 (inactive) in [5]; 2.91 (inactive) in experiment [11]; -0.0633 (inactive) in [13]. Further, the z-score in experiment [14] is -0.706 (inactive); in [15], 1.3 (inactive); in experiment [16], -0.646 (inactive); in experiment [17] it was 0.842; in [18], -1.67 (inactive); in experiment [19], -2.17 (inactive). In [20], the z-score was -2.78.
